Test results published in the supplement of paper PMC10732440.
± gives the standard deviation of the averaged measurements.

System: Caenorhabditis elegans N2 infected with Nematocida parisii ERTm1
Test: progeny production relative to DMSO uninfected control; higher = more progeny despite microsporidia infection (inhibition of infection with low host toxicity)
Conditions: infection time 6 days; 40 µM
Procedure: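 Bleach-synchronised C. elegans N2 L1 larvae (100 per well) were grown in 96-well plates in K-medium with 5x E. coli OP50 and 15,000 N. parisii spores/uL, plus Pandemic Response Box compound at 100 uM or 40 uM (1% DMSO), for 6 days at 21 C with shaking. Worms were stained with Rose Bengal, scanned on a flatbed scanner and counted with WorMachine. Progeny production is given as % of the DMSO uninfected control (triplicate wells), so higher values mean the compound restores progeny despite infection.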

SMILES | progeny production [%]
CC(C)Oc1cccc(NC(=O)c2ccccc2C(F)(F)F)c1 | 3.26 ± 1
COC(=O)Nc1nc2ccccc2[nH]1 | 9.55 ± 1.4
C[C@@]1(O)[C@H](O)[C@@H](CO)O[C@H]1n1ccc2c(N)ncnc21 | 7.31 ± 1.5
NC1(C(=O)O)CCP(=O)(O)CC1 (centres undefined) | 2.95 ± 1.1
COc1cc(C(C)(C)CCCC(C)C)cc(OC)c1OC | 5.3 ± 1.8
Nc1c(C(=O)NCc2ccco2)c2nc3ccccc3nc2n1CCN1CCCCC1 | 6.14 ± 2.6
CCN1CCN(Cc2nc3ccc([N+](=O)[O-])cc3c(=O)n2-c2ccccc2F)CC1 | 6.53 ± 2.2
CCCCc1ccc(C(=O)O)nc1 | 3.89 ± 0.63
COc1ccccc1CN[C@H]1C2CCN(CC2)[C@H]1C(c1ccccc1)c1ccccc1 | 8.71 ± 4.8
CN1C(=O)C(c2ccccc2)C(=O)N(c2ccccc2)c2cc(C(F)(F)F)ccc21 (centres undefined) | 3.86 ± 0.4
C[N+]1(C)CCCC(OC(=O)C(O)(c2ccccc2)c2ccccc2)C1 (centres undefined) | 12.7 ± 11
O=C(NC12CC3CC(CC(C3)C1)C2)c1cc2ccccc2[nH]1 | 6.55 ± 3.2

Same assay, conditions: infection time 6 days; 100 µM

SMILES | progeny production [%]
CC(C)Oc1cccc(NC(=O)c2ccccc2C(F)(F)F)c1 | 18.9 ± 12
COC(=O)Nc1nc2ccccc2[nH]1 | 19.7 ± 17
C[C@@]1(O)[C@H](O)[C@@H](CO)O[C@H]1n1ccc2c(N)ncnc21 | 15.4 ± 2
NC1(C(=O)O)CCP(=O)(O)CC1 (centres undefined) | 16.6 ± 16
COc1cc(C(C)(C)CCCC(C)C)cc(OC)c1OC | 12.1 ± 4.9
Nc1c(C(=O)NCc2ccco2)c2nc3ccccc3nc2n1CCN1CCCCC1 | 8.06 ± 4
CCN1CCN(Cc2nc3ccc([N+](=O)[O-])cc3c(=O)n2-c2ccccc2F)CC1 | 16.4 ± 6.8
CCCCc1ccc(C(=O)O)nc1 | 18.3 ± 10
COc1ccccc1CN[C@H]1C2CCN(CC2)[C@H]1C(c1ccccc1)c1ccccc1 | 16.1 ± 5.7
CN1C(=O)C(c2ccccc2)C(=O)N(c2ccccc2)c2cc(C(F)(F)F)ccc21 (centres undefined) | 8.44 ± 2
C[N+]1(C)CCCC(OC(=O)C(O)(c2ccccc2)c2ccccc2)C1 (centres undefined) | 4.14 ± 1.8
O=C(NC12CC3CC(CC(C3)C1)C2)c1cc2ccccc2[nH]1 | 5.96 ± 4
